S2 tox = reduces viability in counter-screen for ATXN expression inhibitors; S2 cells (HEK-293 line with an ATXN2-luciferase reporter) viability, CellTiter-Fluor protease fluorescence, 24 h; Potency, µM (doses to about 56.7 µM), actives largely listed as cytotoxic; 400,000 compounds, 0.49% hits; AID 651635; also: nearly all actives have a fitted effect of over 40% in size
TGFb inhibitor = inhibitors of TGF-b signaling | HepG2 CAGA-GFP TGF-b/SMAD3 reporter, GFP fluorescence, 18 h; TGF-beta stimulated, 500 pg/mL final | Potency, µM (highest dose often 46.1 µM), usual class: inhibitors | 410,000 compounds, 1.2% hits; also: nearly all actives have a fitted effect of over 65% in size
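HEPG2 CAGA-GFP reporter cells (1000/well, DMEM with 1% FBS) received compounds, then recombinant TGF-beta at 500 pg/mL final for 18 hours at 37 degrees C. Per-cell GFP summed per well was normalised to unstimulated and stimulated DMSO controls before curve fitting.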
ATXN2 expr inh = ATXN2 expression inhibition. Potency, µM (top dose mostly 57 µM), actives largely listed as inhibitors. AID 1745845. 360,000 compounds, 0.72% hits. HEK-293 ATXN2-luciferase reporter, luminescence, 24 h; also: nearly all actives have a fitted effect of over 55% in size
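ATXN2-luciferase reporter cells (luciferase flanked by upstream and downstream ATXN2 gene portions) were treated 24 h at 37 °C with compounds at up to 57 uM. SteadyGlo luminescence gave expression; GF-AFC fluorescence gave viability.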
DT40 TDP1 CPT = DT40-hTDP1 cell growth loss with CPT; chicken DT40 Tdp1-/-;hTDP1 cells + 20 nM CPT, ATP luminescence, 48 h; Potency, µM (doses to about 46.2 µM), actives largely listed as inhibitors; 420,000 compounds, 12% hits; also: nearly all actives have a fitted effect of over 55% in size
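Cell growth measured by CellTiter-Glo luminescence after a minimum 48 h, 37 C compound exposure with 20 nM CPT in Tdp1-knockout DT40 cells stably expressing hTDP1, seeded 400/well; qHTS titration format.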
HepG2 viability = counter-screen for TGF-b inhibitors: cytotoxicity in HepG2 cells. HepG2 CAGA-GFP viability, ATP luminescence, 18 h. Potency, µM (titrated, usually from 46.1 µM), usual class: cytotoxic. 410,000 compounds, 0.76% hits. AID 588856
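HepG2 CAGA-GFP cells (1000/well, DMEM with 1% FBS) received compound, then TGF-beta at 500 pg/mL final, and were incubated 18 hours at 37 degrees C. Viability was read by CellTiter-Glo luminescence. Media-only wells were set as complete cell-killing and DMSO as no toxicity.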
TDP1 cell noCPT = qHTS for Inhibitors of human tyrosyl-DNA phosphodiesterase 1 (TDP1): qHTS in cells in absence of CPT | DT40 Tdp1-/- hTDP1 cells, no CPT, ATP luminescence, 48 h | Potency, µM (doses to about 46.2 µM), usual class: inhibitors | 420,000 compounds, 15% hits | AID 686978, 2013; also: nearly all actives have a fitted effect of over 55% in size
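Growth of hTDP1-complemented DT40 Tdp1-knockout cells is measured by ATP luminescence after at least 48 hr compound exposure at 37 °C, with DMSO substituting for the 20 nM CPT used in the parallel screen.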
Numbers stand for hits; 0 = inactive; ? = inconclusive; - = no result given; ! = a repeat was not active; [ ] = another dose, or the depositor's remark. Most compounds without a hit are left out; they make up all but 17% or so of the library. Calls follow the shape of the dose curve; as a rule, active = well fitted curve in the direction sought with a large enough effect; inconclusive = small, poorly fitted or top-dose-only effect, or another doubt; inactive = no such curve, though single readings can be large; an effect the other way counts as inactive or inconclusive.

SMILES | S2 tox | TGFb inhibitor | ATXN2 expr inh | DT40 TDP1 CPT | HepG2 viability | TDP1 cell noCPT
NC(N)=Nc1ccc(/C=C2\C=Cc3ccccc32)cc1 | - | 16µM | - | 11µM | 0 | 13µM
CCn1c(CCNC(=O)c2cccs2)nnc1SCC(=O)Nc1nc(-c2ccccc2)cs1 | 0 | 0 | 0 | 16µM | 0 | 10µM
OC[C@@H]1CN(Cc2cccnc2)C[C@H](n2cnc3c(N4CCN(c5ccccc5)CC4)ncnc32)O1 | 0 | 0 | 0 | ? | 0 | 16.4µM
O=C(c1csnn1)N1CCC[C@@]2(CCN(c3ccccn3)C2)C1 | - | - | - | 0 | - | 0
COC(=O)CC1Oc2ccccc2-n2cc(-c3ccc(F)cc3)nc21 (stereo not drawn) | 0 | ? | 0 | 9.2µM | 0 | 8.2µM
CC1(C)O[C@@H]2C[C@H]3[C@@H]4CCC5=CC(=O)C=C[C@]5(C)[C@@]4(F)[C@@H](O)C[C@]3(C)[C@]2(C(=O)CO)O1 | 0 | 0 | 0 | ? | 0 | 0
COC(=O)c1c(NC(=O)/C=C/C(=O)O)sc(Cc2ccccc2)c1C | 0 | ? | ? | 20.6µM | 0 | ?
CC[N+](CC)(CC#Cc1ccccc1)CC#Cc1ccccc1 | 0 | 0 | 0 | 2.6µM | 0 | 2.1µM
Cc1cccc(Nc2nnc(SCC(=O)NCc3cccs3)s2)c1C | 0 | 0 | 0 | 0 | 0 | 0
COc1ccc(C2(c3ccc(OC(C)=O)cc3OC(C)=O)CC(c3ccccc3)NC(=S)N2)cc1 (stereo not drawn) | 0 | 0 | 0 | ? | 0 | ?
COC(=O)c1cn(Cc2ccccc2C)nn1 | 0 | 0 | 0 | 0 | 1.8µM | 0
COc1ccc(C(=O)N/C(=C/c2ccc(Cl)cc2)C(=O)NCc2ccncc2)cc1 | 0 | 0 | 0 | 0 | 0 | ?
CC(=O)c1cccc(-c2cnc3c(NC=O)cc(-c4ccc(F)cc4)cn23)c1 | ? | 0 | ? | 16µM | 0 | ?
CCCC(=O)Nc1cc(C)c(NC(=O)c2ccco2)cn1 | 0 | 0 | 0 | 0 | 0 | 0
COc1ccc(S(=O)(=O)NCc2ccncc2)cc1OC | 0 | 0 | 0 | 13µM | 0 | 14µM
CC(=O)Nc1cc2cc(NS(=O)(=O)c3ccc(Cl)cc3)ccc2oc1=O | 0 | 0 | 0 | 0 | 0.2µM | 0
COc1cc(NC(=O)c2cc(C)nc3c2c(C)nn3-c2ccccc2Cl)cc(OC)c1 | ? | ? | 0 | ? | 0 | 23.1µM
COc1cc(CNC23CC4CC(CC(C4)C2)C3)ccc1OCc1ccccc1 | 0 | 0 | 0 | 29µM | 0 | 21µM
C/C(=N\OCC(=O)Nn1c(=O)[nH]c2ccccc2c1=O)c1cccs1 | 0 | 0 | - | 0 | 0 | 0
c1ccc(-c2ccccc2OCCCCN2CCCCCC2)cc1 | ? | 0 | - | 18µM | 0 | ?
COCCNC(=S)N(CCc1c(C)[nH]c2ccccc12)Cc1ccco1 | 0 | 0 | 0 | 0 | 0 | 0
COc1c(-c2ccc(O)c(O)c2)oc2cc(O)cc(O)c2c1=O | 0 | 0 | 0 | 10µM! | 0 | 9.2µM!
CC(C)(C)c1csc(NC(=O)Cn2c(=O)oc3ccccc32)n1 | 0 | 0 | 0 | 16.4µM | 0 | ?
CN(Cc1ccco1)c1cc(-c2ccoc2)ncn1 | - | - | - | 0 | - | 0
CC(C)(C)OC(=O)C[C@H]1C/C=C\C[C@@H](CC(=O)N(CCO)Cc2ccccc2)C(=O)N2CCC[C@@H]2COC1=O | 0 | 0 | 0 | ? | 0 | ?
Cc1ccc(S(=O)(=O)SCCCSS(=O)(=O)c2ccc(C)cc2)cc1 | ? | 0 | 0 | 18.4µM | 0 | 20.6µM
Cn1c(=O)c2c(-c3cccc(Br)c3)n(CCO)cc2n(C)c1=O | 0 | 0 | 0 | ? | 0 | ?
CC(C)CC(N)c1csc(NC(=O)c2cc(C(C)(C)C)nn2Cc2ccccc2)n1 (stereo not drawn) | - | ? | ? | 7.31µM | 11.2µM | 8.2µM
